# Experimental data reported in PubChem BioAssay.
# Some of the results follow. Activity calls are given as the source filed them. Unless noted, no stated cut-off is given here; in the data, active means activation above about 45%; inactive means the rest.
# Biological target: Sphingosine 1-phosphate receptor 4 (Homo sapiens) (UniProt O95977)
# Assay: blockers of human S1P4 signalling – cell-based, confirmation (AID 1524; in the data active means inhibition above about 30%)
# Conditions: S1P4-expressing cell line, antagonist mode, reporter read-out; at 4.98 µM; active compounds read high
# Sphingosine 1-phosphate receptor 4 (Homo sapiens), sequence (O95977 whole entry, looked up): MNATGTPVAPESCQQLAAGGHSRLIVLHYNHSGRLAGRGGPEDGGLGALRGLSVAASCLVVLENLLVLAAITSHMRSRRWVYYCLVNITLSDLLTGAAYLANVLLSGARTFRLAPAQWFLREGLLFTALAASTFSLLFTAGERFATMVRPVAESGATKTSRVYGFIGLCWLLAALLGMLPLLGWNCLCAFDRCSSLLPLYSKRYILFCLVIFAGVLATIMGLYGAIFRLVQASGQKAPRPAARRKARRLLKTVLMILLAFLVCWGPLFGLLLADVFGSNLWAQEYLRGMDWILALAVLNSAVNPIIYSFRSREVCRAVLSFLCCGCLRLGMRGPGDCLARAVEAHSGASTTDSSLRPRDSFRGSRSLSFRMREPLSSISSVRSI
row,SMILES,inhibition
1,O=C(Nc1ccccc1)c1nnsc1S(=O)(=O)c1ccc(Cl)cc1,116% (active)
2,CCc1c(C)nc2cc(-c3cccs3)[nH]n2c1=O,5.18% (inactive)
3,O=C(/C=C/c1ccc(Cl)c([N+](=O)[O-])c1)c1ccc(O)cc1,102% (active)
4,O=C1C=C(c2ccc(Cl)cc2)C(=O)N1Nc1ccccc1,119% (active)
5,Cc1cccc(NC(=O)c2ccc([N+](=O)[O-])o2)c1,79% (active)
6,CC1CC2=C(CC1/C=N/NC(N)=S)C(C)(C)CCC2 (centres undefined),67.8% (active)
7,C=CS(=O)c1sc(Cl)c(N2CCOCC2)c1[N+](=O)[O-] (centres undefined),102% (active)
8,CC1CC(C)CN(S(=O)(=O)c2cccc(C(=O)N3C(=O)c4cccc(N)c4C3=O)c2)C1 (centres undefined),32.3% (active)

# Biological target: Neuropeptide Y receptor type 2 (Homo sapiens) (UniProt P49146)
# Assay: human Y2 receptor positive modulation or activation – cell-based, confirmation (AID 1539; in the data active means activation above about 33%)
# Conditions: cell-based NPY-Y2 potentiator/agonist assay; at 3.6 µM; active compounds read high
# Neuropeptide Y receptor type 2 (Homo sapiens), sequence (P49146 whole entry, looked up): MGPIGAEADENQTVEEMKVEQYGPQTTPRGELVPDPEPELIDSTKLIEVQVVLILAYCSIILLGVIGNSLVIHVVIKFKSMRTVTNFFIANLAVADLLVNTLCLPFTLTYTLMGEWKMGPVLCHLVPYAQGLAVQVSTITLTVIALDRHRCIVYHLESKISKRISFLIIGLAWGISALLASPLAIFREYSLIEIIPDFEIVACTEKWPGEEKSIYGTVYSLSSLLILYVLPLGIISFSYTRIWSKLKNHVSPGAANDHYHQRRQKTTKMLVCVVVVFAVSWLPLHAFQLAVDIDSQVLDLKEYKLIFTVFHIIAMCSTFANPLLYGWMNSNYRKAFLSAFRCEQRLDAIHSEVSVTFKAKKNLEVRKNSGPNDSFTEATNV
row,SMILES,activation
1,O=C(Nc1sc2c(c1-c1nc3ccccc3[nH]1)CCCC2)C1CC1,19.1% (inactive)
2,O=C1NC(c2ccc(-c3ccccc3[N+](=O)[O-])o2)C(C(=O)c2ccc(Cl)cc2)C(O)(C(F)(F)F)N1 (centres undefined),28.1% (inactive)
3,O=C(NCc1ccccc1)c1ccc(S(=O)(=O)Nc2cccc(C(F)(F)F)c2)cc1,10.8% (inactive)
4,CN(C)c1ccc(CNC2C3CC4CC(C3)CC2C4)cc1 (centres undefined),7.01% (inactive)
5,COc1ccc2nc(NC(=O)NC3CCCCC3)sc2c1,40.8% (active)
6,N/C(=N\S(=O)(=O)c1cc(C(F)(F)F)cc(C(F)(F)F)c1)c1cccs1,20.3% (inactive)
7,CC(Nc1ccccc1)c1cccnc1 (centres undefined),2.4% (inactive)
8,COc1cc(NC(=O)c2ccccc2NS(=O)(=O)c2ccc(Cl)s2)cc(OC)c1,0.49% (inactive)
9,CC(=O)c1ccc2c(c1)OCCOCCOc1ccc(C(C)=O)cc1OCCOCCO2,19.6% (inactive)
10,CN(Cc1ccccc1)C(=O)CCNC(=O)Cn1cnc2ccccc2c1=O,11.1% (inactive)
11,Cc1ccc(CCNC(=O)C2CCN(S(=O)(=O)N3CCCC3)CC2)cc1,-1.21% (inactive)

# Biological target: Sphingosine 1-phosphate receptor 1 (Homo sapiens) (UniProt P21453)
# Assay: blockade of human S1P1 receptor – cell-based, counter-screen for S1P4 antagonist project (AID 1564; in the data active means inhibition above about 40%;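 further: receptor stimulated with S1P near its EC80; 0% = agonist stimulated wells and 100% = vehicle only wells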)
# Conditions: cell-based S1P1 antagonist counterscreen, at 4.98 µM, active compounds read high
# Sphingosine 1-phosphate receptor 1 (Homo sapiens), sequence (P21453 whole entry, looked up): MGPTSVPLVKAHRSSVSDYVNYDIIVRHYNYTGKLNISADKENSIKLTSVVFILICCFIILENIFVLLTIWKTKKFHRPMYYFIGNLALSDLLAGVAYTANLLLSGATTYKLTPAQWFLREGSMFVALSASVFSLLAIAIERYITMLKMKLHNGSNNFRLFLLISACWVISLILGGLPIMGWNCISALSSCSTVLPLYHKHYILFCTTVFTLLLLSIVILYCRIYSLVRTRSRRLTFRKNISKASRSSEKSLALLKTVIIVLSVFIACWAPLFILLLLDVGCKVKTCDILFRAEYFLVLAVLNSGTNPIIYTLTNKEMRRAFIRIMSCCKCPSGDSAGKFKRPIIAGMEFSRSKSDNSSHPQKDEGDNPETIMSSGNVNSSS
row,SMILES,inhibition
1,O=C(Nc1ccccc1)c1nnsc1S(=O)(=O)c1ccc(Cl)cc1,37.5% (inactive)
2,CCc1c(C)nc2cc(-c3cccs3)[nH]n2c1=O,12.8% (inactive)
3,O=C(/C=C/c1ccc(Cl)c([N+](=O)[O-])c1)c1ccc(O)cc1,14.6% (inactive)
4,O=C1C=C(c2ccc(Cl)cc2)C(=O)N1Nc1ccccc1,63% (active)
5,Cc1cccc(NC(=O)c2ccc([N+](=O)[O-])o2)c1,20.2% (inactive)
6,CC1CC2=C(CC1/C=N/NC(N)=S)C(C)(C)CCC2 (centres undefined),7.02% (inactive)
7,C=CS(=O)c1sc(Cl)c(N2CCOCC2)c1[N+](=O)[O-] (centres undefined),12.4% (inactive)
8,CC1CC(C)CN(S(=O)(=O)c2cccc(C(=O)N3C(=O)c4cccc(N)c4C3=O)c2)C1 (centres undefined),8.25% (inactive)

# Biological target: Neuropeptide Y receptor type 1 (Homo sapiens) (UniProt P25929)
# Assay: human Y1 receptor positive modulation or activation – cell-based, fluorescence, counter-screen for NPY-Y2 potentiator project (AID 1651);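 further: cells stimulated with submaximal NPY then isoproterenol with phosphodiesterase inhibitor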
# Conditions: Y1 HEK293-CNG cells, membrane potential fluorescence; at 3.6 µM; active compounds read high
# Neuropeptide Y receptor type 1 (Homo sapiens), sequence (P25929 whole entry, looked up): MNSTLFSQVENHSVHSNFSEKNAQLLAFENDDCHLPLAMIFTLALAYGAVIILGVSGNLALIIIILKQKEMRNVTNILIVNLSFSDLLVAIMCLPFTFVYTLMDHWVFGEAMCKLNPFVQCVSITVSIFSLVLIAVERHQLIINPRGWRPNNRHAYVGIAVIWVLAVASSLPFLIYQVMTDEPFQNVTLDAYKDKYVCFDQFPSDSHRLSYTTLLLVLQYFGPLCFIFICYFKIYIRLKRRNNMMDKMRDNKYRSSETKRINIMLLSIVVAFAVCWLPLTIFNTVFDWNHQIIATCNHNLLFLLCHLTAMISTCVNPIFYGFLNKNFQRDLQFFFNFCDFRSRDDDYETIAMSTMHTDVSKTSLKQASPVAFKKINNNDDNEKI
row,SMILES,activation
1,O=C(Nc1sc2c(c1-c1nc3ccccc3[nH]1)CCCC2)C1CC1,30.4% (inactive)
2,O=C1NC(c2ccc(-c3ccccc3[N+](=O)[O-])o2)C(C(=O)c2ccc(Cl)cc2)C(O)(C(F)(F)F)N1 (centres undefined),38.7% (inactive)
3,O=C(NCc1ccccc1)c1ccc(S(=O)(=O)Nc2cccc(C(F)(F)F)c2)cc1,17% (inactive)
4,CN(C)c1ccc(CNC2C3CC4CC(C3)CC2C4)cc1 (centres undefined),-7.77% (inactive)
5,COc1ccc2nc(NC(=O)NC3CCCCC3)sc2c1,66.1% (active)
6,N/C(=N\S(=O)(=O)c1cc(C(F)(F)F)cc(C(F)(F)F)c1)c1cccs1,29.6% (inactive)
7,CC(Nc1ccccc1)c1cccnc1 (centres undefined),-7.91% (inactive)
8,COc1cc(NC(=O)c2ccccc2NS(=O)(=O)c2ccc(Cl)s2)cc(OC)c1,-30.1% (inactive)
9,CC(=O)c1ccc2c(c1)OCCOCCOc1ccc(C(C)=O)cc1OCCOCCO2,25.9% (inactive)
10,CN(Cc1ccccc1)C(=O)CCNC(=O)Cn1cnc2ccccc2c1=O,33.4% (inactive)
11,Cc1ccc(CCNC(=O)C2CCN(S(=O)(=O)N3CCCC3)CC2)cc1,-6.28% (inactive)

# Biological target: Neuropeptide Y receptor type 1 (Homo sapiens) (UniProt P25929)
# Assay: human Y1 receptor agonism, CNGC membrane potential – cell-based, fluorescence, selectivity assay for NPY-Y2 potentiator project (AID 1702;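 active means activation above the mean of DMSO-only control wells plus 3 SD, cut at about 18% in these data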;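 further: cells stimulated with 1 µM isoproterenol plus the PDE inhibitor Ro 20-1724; 0% = isoproterenol with DMSO and no NPY and 100% = 40 nM NPY; Y1 agonists lower the membrane potential dye signal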)
# Conditions: HEK293 Y1-CNGC, at 3.6 µM, active compounds read high
row,SMILES,activation
1,O=C(Nc1sc2c(c1-c1nc3ccccc3[nH]1)CCCC2)C1CC1,27.3% (active)
2,O=C1NC(c2ccc(-c3ccccc3[N+](=O)[O-])o2)C(C(=O)c2ccc(Cl)cc2)C(O)(C(F)(F)F)N1 (centres undefined),30.5% (active)
3,O=C(NCc1ccccc1)c1ccc(S(=O)(=O)Nc2cccc(C(F)(F)F)c2)cc1,12% (inactive)
4,CN(C)c1ccc(CNC2C3CC4CC(C3)CC2C4)cc1 (centres undefined),-11.2% (inactive)
5,COc1ccc2nc(NC(=O)NC3CCCCC3)sc2c1,72.5% (active)
6,N/C(=N\S(=O)(=O)c1cc(C(F)(F)F)cc(C(F)(F)F)c1)c1cccs1,15.7% (inactive)
7,CC(Nc1ccccc1)c1cccnc1 (centres undefined),-5.76% (inactive)
8,COc1cc(NC(=O)c2ccccc2NS(=O)(=O)c2ccc(Cl)s2)cc(OC)c1,-29% (inactive)
9,CC(=O)c1ccc2c(c1)OCCOCCOc1ccc(C(C)=O)cc1OCCOCCO2,36.5% (active)
10,CN(Cc1ccccc1)C(=O)CCNC(=O)Cn1cnc2ccccc2c1=O,11.4% (inactive)
11,Cc1ccc(CCNC(=O)C2CCN(S(=O)(=O)N3CCCC3)CC2)cc1,-10.2% (inactive)
